Measurements as given in PubChem BioAssay (Tox21).
Inconclusive results are not listed. The source made the active and inactive calls. Unless noted, the call rests on the fitted dose curve.

What was measured:
[1] = qHTS assay to identify small molecule agonists of the sonic hedgehog signaling (Shh) pathway (AID 1259368);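 further: NIH/3T3-derived 3T3Gli1-Luc cells carrying a stable Gli1-driven firefly luciferase reporter; series mostly up to about 92 µM; nearly all actives have a fitted effect of over 15% in size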
How it was run: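 Cells of a mouse NIH/3T3 clone stably expressing luciferase under the Gli1 transcriptional response element are exposed to test chemicals for 24 hr at 37 C. Pathway activation is detected as a rise in luminescence.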

[2] = qHTS assay to identify small molecule antagonists of the sonic hedgehog signaling (Shh) pathway (AID 1259369); further: nearly all actives have a fitted effect of over 45% in size
How it was run: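 Cells are plated and held 4hr at 37 C, compounds (DMSO) are pinned in, conditioned medium is added to stimulate the pathway, and after 24hr luciferase reagent is added for 30min before luminescence is read.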

[3] = biological target: Estrogen receptor beta (Homo sapiens) (UniProt Q92731); assay: qHTS assay to identify small molecule agonists of the estrogen receptor beta (ER-beta) signaling pathway (AID 1259377; active means well fitted activation curve with a large enough effect in the signal ratio in the repeat runs, not every such curve was filed as active; the % refers to the signal ratio)
How it was run: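 qHTS in ER-beta-UAS-bla HEK293T cells: 6 hr settling, then 16 hr compound at 37C, then LiveBLAzer substrate 2 h at RT before fluorescence reading.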

[4] = qHTS assay to identify small molecule agonists of the androgen receptor (AR) signaling pathway in the presence of an antagonist - cell viability counter screen (AID 1259379; active means well fitted curve in the direction sought with a large enough effect in the repeat runs; an effect the other way counts as inactive or inconclusive;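 further: MDA-kb2 human breast cancer cells carrying an MMTV luciferase reporter; series mostly up to about 92 µM; nearly all actives have a fitted effect of over 25% in size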)
How it was run: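 Cytotoxicity is assessed by CellTiter-Fluor in MDA-kb2 cells carrying an MMTV-driven luciferase reporter. Cells receive 3.0uM nilutamide plus compounds at 15 concentrations and incubate 16 hr at 37C without CO2 before fluorescence reading.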

[5] = qHTS assay to identify small molecule agonists of the estrogen receptor beta (ER-beta) signaling pathway - cell viability counter screen (AID 1259380; active means well fitted curve in the direction sought with a large enough effect in the repeat runs; an effect the other way counts as inactive or inconclusive; further: nearly all actives have a fitted effect of over 30% in size)
How it was run: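 Cytotoxicity is measured in parallel with the reporter screen: after 16 hr compound exposure at 37C and a 2 hr LiveBLAzer step, CellTiter-Glo is added to the same ER-beta-UAS-bla HEK293T wells and luminescence read after 30 min.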

[6] = biological target: Androgen receptor (Homo sapiens) (UniProt P10275); assay: qHTS assay to identify small molecule agonists of the androgen receptor (AR) signaling pathway in the presence of an antagonist (AID 1259381); further: nearly all actives have a fitted effect of over 15% in size
How it was run: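 Agonist-mode confirmation screen: human MDA-kb2 cells stably expressing luciferase under an MMTV promoter bearing AR and GR response elements, co-treated with 3.0uM nilutamide (final). Luminescence measured after 16hr compound incubation.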

[7] = qHTS assay to identify small molecule antagonists of the estrogen receptor beta (ER-beta) signaling pathway - cell viability counter screen (AID 1259382; active means well fitted curve in the direction sought with a large enough effect in the repeat runs; an effect the other way counts as inactive or inconclusive; further: series mostly up to about 92 µM; nearly all actives have a fitted effect of over 55% in size)
How it was run: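 Cytotoxicity counter screen multiplexed with the beta-lactamase antagonist assay: GripTite HEK293T ER-beta-bla cells were treated 16 hr with test chemicals in the presence of 1nM 17-beta-estradiol, and viability was measured by CellTiter-Glo.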

[8] = biological target: Estrogen receptor (Homo sapiens) (UniProt P03372); assay: qHTS assay to identify small molecule agonists of the estrogen receptor alpha (ER-alpha) signaling pathway in the presence of an antagonist (AID 1259383); further: top concentration of the series differs between compounds; nearly all actives have a fitted effect of over 15% in size
How it was run: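 Agonist-mode confirmation in the presence of the ER antagonist ICI-182,780 at 10.0nM final. Breast-derived VM7Luc4E2 reporter cells were exposed to compounds for 22hr, and ERE-driven luciferase was quantified by luminescence.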

[9] = qHTS assay to identify small molecule agonists or antagonists of the thyroid stimulating hormone receptor (TSHR) signaling pathway - wild type cell line counter screen (AID 1259384)
How it was run: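 Wild-type Hek293 cells, 800/well, 18 h at 37C, then compound with Ro20-1724 for 30 min RT. cAMP by HTRF (cAMP-d2/anti-cAMP cryptate), 1 h RT, fluorescence read. 15 concentrations, triplicates.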

[10] = biological target: Estrogen receptor beta (Homo sapiens) (UniProt Q92731); assay: qHTS assay to identify small molecule antagonists of the estrogen receptor beta (ER-beta) signaling pathway (AID 1259378; active means well fitted inhibition curve with a large enough effect in the signal ratio in the repeat runs, not every such curve was filed as active; the % refers to the signal ratio)
How it was run: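 ER-beta-UAS-bla HEK293T cells in 2% charcoal-stripped FBS medium treated with compound plus 1nM final 17-beta-estradiol for 16 hr at 37C. Beta-lactamase reporter read by FRET substrate fluorescence after 2 hours at room temperature.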
On the % scale 0 is the no-effect control and ±100 the full control effect.

Sequence of Estrogen receptor (Homo sapiens) (P03372 whole entry, looked up): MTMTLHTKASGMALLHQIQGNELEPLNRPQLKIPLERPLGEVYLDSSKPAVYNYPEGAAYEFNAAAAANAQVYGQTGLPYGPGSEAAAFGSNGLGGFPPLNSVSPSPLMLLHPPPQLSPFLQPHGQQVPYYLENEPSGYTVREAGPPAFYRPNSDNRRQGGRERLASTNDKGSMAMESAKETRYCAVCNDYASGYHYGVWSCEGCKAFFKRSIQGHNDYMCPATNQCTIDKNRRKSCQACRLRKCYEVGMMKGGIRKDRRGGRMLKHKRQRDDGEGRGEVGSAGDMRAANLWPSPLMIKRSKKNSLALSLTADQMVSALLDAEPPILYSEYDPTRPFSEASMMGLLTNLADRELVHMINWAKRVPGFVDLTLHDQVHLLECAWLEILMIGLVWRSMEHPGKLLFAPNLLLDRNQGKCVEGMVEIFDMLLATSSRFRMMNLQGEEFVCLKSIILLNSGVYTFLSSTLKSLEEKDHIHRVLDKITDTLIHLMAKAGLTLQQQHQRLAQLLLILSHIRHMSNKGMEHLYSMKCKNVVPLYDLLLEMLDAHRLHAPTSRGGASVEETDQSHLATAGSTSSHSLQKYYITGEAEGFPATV
Sequence of Androgen receptor (Homo sapiens) (P10275 whole entry, looked up): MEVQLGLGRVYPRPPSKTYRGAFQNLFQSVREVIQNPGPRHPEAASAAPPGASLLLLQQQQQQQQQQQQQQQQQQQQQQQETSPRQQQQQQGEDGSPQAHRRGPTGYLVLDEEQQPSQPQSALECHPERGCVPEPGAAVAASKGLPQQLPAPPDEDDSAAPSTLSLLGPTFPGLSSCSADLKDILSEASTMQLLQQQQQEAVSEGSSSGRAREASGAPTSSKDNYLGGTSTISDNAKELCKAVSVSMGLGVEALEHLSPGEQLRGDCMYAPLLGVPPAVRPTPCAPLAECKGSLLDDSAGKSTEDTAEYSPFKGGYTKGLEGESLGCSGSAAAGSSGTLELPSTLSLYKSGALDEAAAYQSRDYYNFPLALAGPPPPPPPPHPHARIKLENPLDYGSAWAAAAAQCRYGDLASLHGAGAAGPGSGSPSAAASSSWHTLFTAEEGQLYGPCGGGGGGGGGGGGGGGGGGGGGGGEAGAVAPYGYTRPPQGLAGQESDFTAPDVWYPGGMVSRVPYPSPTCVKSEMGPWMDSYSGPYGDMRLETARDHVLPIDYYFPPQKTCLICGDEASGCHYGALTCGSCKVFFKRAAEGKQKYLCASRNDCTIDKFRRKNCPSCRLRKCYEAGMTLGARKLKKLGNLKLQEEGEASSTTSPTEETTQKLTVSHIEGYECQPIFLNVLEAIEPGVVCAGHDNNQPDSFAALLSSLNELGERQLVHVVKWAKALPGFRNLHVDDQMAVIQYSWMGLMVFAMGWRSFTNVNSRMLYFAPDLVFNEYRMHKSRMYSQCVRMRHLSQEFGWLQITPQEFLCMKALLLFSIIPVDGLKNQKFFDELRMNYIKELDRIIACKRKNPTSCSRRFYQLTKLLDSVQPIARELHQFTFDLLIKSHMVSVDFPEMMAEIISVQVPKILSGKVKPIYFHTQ
Sequence of Estrogen receptor beta (Homo sapiens) (Q92731 whole entry, looked up): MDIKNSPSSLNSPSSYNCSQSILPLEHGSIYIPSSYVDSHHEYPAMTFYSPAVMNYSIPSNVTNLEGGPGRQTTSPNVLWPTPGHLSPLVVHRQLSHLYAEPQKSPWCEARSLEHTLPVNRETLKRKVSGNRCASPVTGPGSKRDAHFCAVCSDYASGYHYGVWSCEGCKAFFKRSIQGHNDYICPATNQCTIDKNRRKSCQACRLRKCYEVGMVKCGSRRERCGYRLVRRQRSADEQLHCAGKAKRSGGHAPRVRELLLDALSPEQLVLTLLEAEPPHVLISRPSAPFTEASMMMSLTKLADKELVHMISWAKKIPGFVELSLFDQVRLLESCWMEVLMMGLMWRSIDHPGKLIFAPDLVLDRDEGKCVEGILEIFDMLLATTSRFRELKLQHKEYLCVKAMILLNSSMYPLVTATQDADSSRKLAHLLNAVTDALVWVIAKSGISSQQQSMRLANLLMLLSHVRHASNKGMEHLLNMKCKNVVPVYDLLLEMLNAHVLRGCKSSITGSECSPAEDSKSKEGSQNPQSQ

CC(C)NCC(O)COc1ccc(COCCOC(C)C)cc1 (centres undefined)
inactive: outcome [1] | Potency [2] | Potency [3] | Potency [4] | Potency [5] | Potency [6] | outcome [7] | outcome [8] | outcome [9]

O=C(NCCN1CCOCC1)c1ccc(Cl)cc1
inactive: outcome [1] | Potency [2] | Potency [3] | outcome [10] | Potency [4] | Potency [5] | outcome [7] | outcome [9]

Cc1ccsc1/C=C/C1=NCCCN1C
inactive: outcome [1] | Potency [2] | Potency [3] | outcome [10] | Potency [4] | outcome [7] | outcome [8] | outcome [9]

Cc1cccc(C)c1NC(=O)c1ccccc1C(=O)O
inactive: outcome [1] | Potency [2] | Potency [3] | Potency [4] | Potency [5] | Potency [6] | outcome [7] | outcome [8] | outcome [9]

Cc1ccc2c(c1)OCC(=O)CO2
inactive: outcome [1] | Potency [2] | Potency [3] | outcome [10] | Potency [4] | outcome [7] | outcome [8] | outcome [9]

Cc1cc(Cl)c(C)cc1Cl
inactive: outcome [1] | Potency [2] | Potency [3] | outcome [10] | Potency [4] | Potency [6] | outcome [7]

C=C(C)C(=O)OCC(C)(C)COC(=O)C(=C)C
inactive: outcome [1] | Potency [2] | Potency [3] | Potency [4] | Potency [5] | outcome [7]

Cc1ccccc1OCC(O)CO (centres undefined)
inactive: outcome [1] | Potency [2] | Potency [3] | Potency [4] | Potency [5] | outcome [7]

CC(=O)N[C@@H](CCC(=O)O)C(=O)O
inactive: outcome [1] | Potency [2] | Potency [3] | outcome [10] | Potency [4] | outcome [7] | outcome [9]

COC(=O)c1ccccc1C(=O)c1ccc(OCCN2CCCCC2)cc1
inactive: outcome [1] | Potency [2] | Potency [3] | outcome [10] | Potency [4] | outcome [7] | outcome [8] | outcome [9]

CNC(=O)[C@H]1O[C@@H](n2cnc3c(NCc4cc(Cl)ccc4OCc4cc(C)no4)ncnc32)[C@H](O)[C@@H]1N
inactive: outcome [1] | Potency [2] | Potency [3] | Potency [4] | Potency [5] | Potency [6] | outcome [7] | outcome [8] | outcome [9]

CC(C)OC(=O)CCCCC(=O)OC(C)C
inactive: outcome [1] | Potency [2] | Potency [3] | outcome [10] | Potency [4] | outcome [7] | outcome [8] | outcome [9]

C=COCCOCCOCCOC=C
inactive: outcome [1] | Potency [2] | Potency [3] | Potency [4] | Potency [5] | Potency [6] | outcome [7]

CCCCNC1CC(C)(C)NC(C)(C)C1
inactive: outcome [1] | Potency [2] | Potency [3] | outcome [10] | Potency [5] | outcome [7] | outcome [9]

CCCCCCCCOS(=O)(=O)O
inactive: outcome [1] | Potency [2] | Potency [3] | outcome [10] | Potency [4] | outcome [7] | outcome [8] | outcome [9]

O=P(O)(O)OP(=O)(O)O
inactive: outcome [1] | Potency [2] | Potency [3] | outcome [10] | Potency [4] | Potency [5] | outcome [7] | outcome [9]

CCCC(=O)C(C)=O
inactive: outcome [1] | Potency [2] | Potency [3] | outcome [10] | Potency [4] | Potency [5] | outcome [7] | outcome [9]

O=C(O)c1cc(Br)c(O)c(Br)c1
inactive: outcome [1] | Potency [2] | Potency [3] | outcome [10] | Potency [4] | Potency [6] | outcome [7] | outcome [9]

COCCOCCOCCOCCOCCO
inactive: outcome [1] | Potency [2] | Potency [3] | Potency [4] | Potency [5] | outcome [7]

CC(C)(C)NC(N)=O
inactive: outcome [1] | Potency [2] | Potency [3] | Potency [4] | Potency [5] | Potency [6] | outcome [7] | outcome [8] | outcome [9]

O=C(O)CCSSCCC(=O)O
inactive: outcome [1] | Potency [2] | outcome [10] | Potency [4] | Potency [6] | outcome [7] | outcome [8] | outcome [9]

CCN(C)C(=O)Oc1cccc([C@H](C)N(C)C)c1
inactive: outcome [1] | Potency [2] | outcome [10] | Potency [4] | Potency [5] | Potency [6] | outcome [7] | outcome [8] | outcome [9]

CC(C)(C)c1nnc(NS(=O)(=O)c2ccc(N)cc2)s1
inactive: outcome [1] | Potency [2] | outcome [10] | Potency [4] | Potency [5] | Potency [6] | outcome [7] | outcome [9]

Cc1nc2n(c(=O)c1CCN1CCC(c3noc4cc(F)ccc34)CC1)CCC[C@H]2O
inactive: activity change [1] -0.0213% [at 18.9 µM] | activity change, negative = inhibition [2] -4.73% [at 19 µM] | activation [3] 1.63% [at 19 µM] | activity change, negative = cytotoxicity [4] -2.37% [at 19 µM] | activity change, negative = cytotoxicity [5] -7.67% [at 19 µM] | activity change, negative = cytotoxicity [7] 1.75% [at 19 µM] | activation [8] 0% [at 19 µM] | cAMP activity change [9] -2.33% [at 18.9 µM]

c1ccc2nccnc2c1
inactive: outcome [1] | Potency [2] | Potency [3] | Potency [4] | Potency [5] | outcome [7] | outcome [8] | outcome [9]

CCCCCOC(=O)CCC
inactive: outcome [1] | Potency [2] | Potency [3] | Potency [4] | outcome [7]

CCCC/C=C\CCCCCCCCCC=O
inactive: outcome [1] | Potency [2] | Potency [3] | Potency [4] | Potency [5] | outcome [7] | outcome [9]

CCCCCCOC(=O)CC
inactive: outcome [1] | Potency [2] | outcome [10] | Potency [4] | Potency [5] | outcome [7] | outcome [8]

CC(C)C[C@H](NC(=O)CNC(=O)[C@H](Cc1ccc(O)cc1)NC(=O)[C@H](CO)NC(=O)[C@H](Cc1c[nH]c2ccccc12)NC(=O)[C@H](Cc1cnc[nH]1)NC(=O)[C@@H]1CCC(=O)N1)C(=O)N[C@@H](CCCN=C(N)N)C(=O)N1CCC[C@H]1C(=O)NCC(N)=O (stereo in doubt)
inactive: outcome [1] | Potency [2] | Potency [3] | Potency [4] | outcome [7]
